{
  "source": "PubChem BioAssay (NCATS)",
  "note": "Values joined by “and” are separate entries in the source; they are usually repeats but may differ in a detail not shown here. Equal entries are not always repeated. Inconclusive results are not listed. Active and inactive are the calls of the source. Unless noted, calls follow the shape of the dose curve; as a rule, active = well fitted inhibition curve with a large enough effect in the repeat runs; inconclusive = weak or mixed curves; inactive = flat fitted curve, though single readings scatter.",
  "data": [
    {"tested_on": "not listed separately", "assay": "A High-Content qHTS Against Drug Library for the Identification of Small Molecules that Inhibit DYT1 Early Onset Primary Dystonia-Associated Cell Pathology (AID 1645839; calls by dose curve)", "conditions": "HEK293 Flp-In EGFP-delE TorsinA, punctate imaging, 48 h; series mostly up to 46.1 µM; % pathology change, negative = correction: at the top concentration", "method_in_brief": "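Induced EGFP-delE TorsinA cells are imaged after 48 h of compound treatment. Punctate fusion-protein distribution gives the %pathology value, while nuclei counts flag toxicity. Wild-type EGFP-hTOR1A cells define the normal pattern.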", "values": [
      {"molecule": "CC(=O)Nc1ccc(OC(=O)c2ccccc2OC(C)=O)cc1", "% pathology change, negative = correction": "5.14% (inactive)"},
      {"molecule": "CCCCCCCCOc1ccc(C(=O)c2ccccc2)c(O)c1", "% pathology change, negative = correction": "3.18% (inactive)"},
      {"molecule": "CC(O)Cn1cnc2c1c(=O)n(C)c(=O)n2C", "note": "(stereo not given)", "% pathology change, negative = correction": "13.2% (inactive)"},
      {"molecule": "CC(C)(C)CC(C)(C)c1ccc(O)c(-n2nc3ccccc3n2)c1", "% pathology change, negative = correction": "13.1% (inactive)"},
      {"molecule": "C=C[C@H]1CN2CC[C@H]1C[C@H]2[C@H](O)c1ccnc2ccc(OC)cc12", "% pathology change, negative = correction": "-14.8% (inactive)"},
      {"molecule": "CC(=O)N[C@@H](CCC(=O)O)C(=O)O", "% pathology change, negative = correction": "13.6% (inactive)"},
      {"molecule": "CC(=O)Oc1ccc(C)cc1", "% pathology change, negative = correction": "14.6% (inactive)"},
      {"molecule": "CCOc1ccccc1OCCN[C@H](C)Cc1ccc(OC)c(S(N)(=O)=O)c1", "% pathology change, negative = correction": "0.502% (inactive)"},
      {"molecule": "CN(Cc1ccc(C(C)(C)C)cc1)Cc1cccc2ccccc12", "% pathology change, negative = correction": "-0.14% (inactive)"},
      {"molecule": "Cc1cc(C)cc(OCC2CNC(=O)O2)c1", "note": "(stereo not given)", "% pathology change, negative = correction": "3.98% (inactive)"},
      {"molecule": "CC(=O)Nc1ccc(CC(=O)O)cc1", "% pathology change, negative = correction": "0.136% (inactive)"},
      {"molecule": "NS(=O)(=O)c1ccc(Cl)c(S(N)(=O)=O)c1", "% pathology change, negative = correction": "21.7% (inactive)"},
      {"molecule": "COC(=O)C(c1ccccc1Cl)N1CCc2sccc2C1", "note": "(stereo not given)", "% pathology change, negative = correction": "1.32% (inactive)"},
      {"molecule": "COc1ccccc1N1CCN(CCCCNC(=O)c2ccc(-c3ccc(C(C)=O)cc3)cc2)CC1", "% pathology change, negative = correction": "0.0315% (inactive)"},
      {"molecule": "COc1cc(C)nc(-n2nc(C)cc2OC)n1", "% pathology change, negative = correction": "1.49% (inactive)"},
      {"molecule": "CCCCCCCCCCCCCCCC(=O)O", "% pathology change, negative = correction": "2.18% (inactive)"},
      {"molecule": "CC(C(=O)O)c1cccc(Oc2ccccc2)c1", "note": "(stereo not given)", "% pathology change, negative = correction": "-11.1% (inactive)"},
      {"molecule": "O=[N+]([O-])c1ccc(/C=N\\O)o1", "% pathology change, negative = correction": "0.723% (inactive)"},
      {"molecule": "C[C@@H](O)[C@H]1C(=O)N2C(C(=O)O)=C([C@H]3CCCO3)S[C@H]12", "% pathology change, negative = correction": "-0.992% (inactive)"},
      {"molecule": "Cc1cccc(C)c1NC(=O)c1ccccc1C(=O)O", "% pathology change, negative = correction": "19.5% (inactive)"},
      {"molecule": "CCC(Cc1c(I)cc(I)c(N)c1I)C(=O)O", "note": "(stereo not given)", "% pathology change, negative = correction": "9.68% (inactive)"},
      {"molecule": "CCOCCn1c(N2CCCN(C)CC2)nc2ccccc21", "% pathology change, negative = correction": "4.49% (inactive)"},
      {"molecule": "C/C=C/C=N/NC(=O)c1ccncc1", "% pathology change, negative = correction": "13.2% (inactive)"},
      {"molecule": "C[C@H]1[C@H]2CC[C@H]3[C@@H]4CC=C5C[C@@H](N(C)C)CC[C@]5(C)[C@H]4CC[C@]23CN1C", "% pathology change, negative = correction": "9.07% (inactive)"},
      {"molecule": "CC(C)Nc1cccnc1N1CCN(C(=O)c2cc3cc(NS(C)(=O)=O)ccc3[nH]2)CC1", "% pathology change, negative = correction": "-0.798% (inactive)"},
      {"molecule": "CCN1CCN(C(=O)N[C@@H](C(=O)N[C@@H]2C(=O)N3C(C(=O)O)=C(CSc4nnnn4C)CS[C@H]23)c2ccc(O)cc2)C(=O)C1=O", "% pathology change, negative = correction": "11.8% (inactive)"},
      {"molecule": "C[N+]12CCC(CC1)C(OC(=O)C(O)(c1ccccc1)c1ccccc1)C2", "note": "(stereo not given)", "% pathology change, negative = correction": "6.81% (inactive)"},
      {"molecule": "O=C1OC(CN2CCOCC2)CN1/N=C/c1ccc([N+](=O)[O-])o1", "note": "(stereo not given)", "% pathology change, negative = correction": "15.6% (inactive)"},
      {"molecule": "CCCCC(CC)COC(=O)c1ccc(N(C)C)cc1", "note": "(stereo not given)", "% pathology change, negative = correction": "12.5% (inactive)"},
      {"molecule": "O=[N+]([O-])c1cccc(S(=O)(=O)NCCNS(=O)(=O)c2cccc([N+](=O)[O-])c2)c1", "% pathology change, negative = correction": "4.41% (inactive)"}
    ]},
    {"molecular_target": "Cytochrome P450 2D6 (Homo sapiens) (UniProt P10635)", "sequence (P10635 whole entry, looked up)": "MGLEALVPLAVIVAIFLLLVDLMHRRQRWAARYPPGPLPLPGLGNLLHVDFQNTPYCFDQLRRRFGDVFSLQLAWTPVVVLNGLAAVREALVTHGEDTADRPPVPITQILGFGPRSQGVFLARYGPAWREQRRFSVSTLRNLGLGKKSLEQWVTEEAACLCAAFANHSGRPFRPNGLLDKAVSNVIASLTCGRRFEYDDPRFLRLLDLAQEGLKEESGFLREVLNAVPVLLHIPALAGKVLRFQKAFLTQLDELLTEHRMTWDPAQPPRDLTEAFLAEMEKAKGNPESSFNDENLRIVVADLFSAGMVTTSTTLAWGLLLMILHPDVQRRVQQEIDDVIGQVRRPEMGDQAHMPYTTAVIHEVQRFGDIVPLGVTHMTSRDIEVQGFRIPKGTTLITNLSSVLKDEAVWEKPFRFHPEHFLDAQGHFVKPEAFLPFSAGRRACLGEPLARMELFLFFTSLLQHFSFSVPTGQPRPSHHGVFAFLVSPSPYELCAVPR", "assay": "Cytochrome P450 family 2 subfamily D member 6 (CYP2D6) small molecule antagonists: luciferase biochemical (cell-free) qHTS assay (AID 1645840); also: nearly all actives have a fitted effect of over 55% in size; also: potency is read from the fitted curve at half-maximal effect; as to activity change, negative = inhibition: % is scaled to controls: 0 for no effect and ±100 for the full control effect", "conditions": "P450-Glo CYP2D6 enzyme, luciferin luminescence, 1 h; series mostly up to 57.4 µM; activity change, negative = inhibition: at the top concentration", "method_in_brief": "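P450-Glo CYP2D6 system: proluciferin substrate converted by enzyme to luciferin, read by luminescence proportional to activity. Enzyme-substrate mix with compound 10 min at room temperature, then NADPH regeneration 1 h before detection reagent.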", "values": [
      {"molecule": "CC(=O)Nc1ccc(OC(=O)c2ccccc2OC(C)=O)cc1", "Potency": "15.5 µM (active)"},
      {"molecule": "CCCCCCCCOc1ccc(C(=O)c2ccccc2)c(O)c1", "activity change, negative = inhibition": "9.14% (inactive)"},
      {"molecule": "CC(C)(C)CC(C)(C)c1ccc(O)c(-n2nc3ccccc3n2)c1", "Potency": "inactive"},
      {"molecule": "CCc1nn(CCCN2CCN(c3cccc(Cl)c3)CC2)c(=O)n1CCOc1ccccc1", "Potency": "0.977 µM (active)"},
      {"molecule": "CC(=O)N[C@@H](CCC(=O)O)C(=O)O", "activity change, negative = inhibition": "4.92% (inactive)"},
      {"molecule": "CC(=O)Oc1ccc(C)cc1", "activity change, negative = inhibition": "-12.8% (inactive)"},
      {"molecule": "CCOc1ccccc1OCCN[C@H](C)Cc1ccc(OC)c(S(N)(=O)=O)c1", "Potency": "15.5 µM (active)"},
      {"molecule": "CN(Cc1ccc(C(C)(C)C)cc1)Cc1cccc2ccccc12", "Potency": "0.123 µM (active)"},
      {"molecule": "Cc1cc(C)cc(OCC2CNC(=O)O2)c1", "note": "(stereo not given)", "activity change, negative = inhibition": "3.34% (inactive)"},
      {"molecule": "CC(=O)Nc1ccc(CC(=O)O)cc1", "activity change, negative = inhibition": "5.93% (inactive)"},
      {"molecule": "CN1CCN(C2=Nc3cc(F)ccc3Cc3ccccc32)CC1", "Potency": "5.49 µM (active)"},
      {"molecule": "NS(=O)(=O)c1ccc(Cl)c(S(N)(=O)=O)c1", "activity change, negative = inhibition": "-4.17% (inactive)"},
      {"molecule": "COC(=O)C(c1ccccc1Cl)N1CCc2sccc2C1", "note": "(stereo not given)", "Potency": "17.4 µM (active)"},
      {"molecule": "COc1cc(C)nc(-n2nc(C)cc2OC)n1", "activity change, negative = inhibition": "10.9% (inactive)"},
      {"molecule": "CCCCCCCCCCCCCCCC(=O)O", "activity change, negative = inhibition": "15.6% (inactive)"},
      {"molecule": "CC(C(=O)O)c1cccc(Oc2ccccc2)c1", "note": "(stereo not given)", "activity change, negative = inhibition": "-0.199% (inactive)"},
      {"molecule": "CN(C)C(=O)Nc1ccc(Cl)c(Cl)c1", "activity change, negative = inhibition": "0.465% (inactive)"},
      {"molecule": "O=[N+]([O-])c1ccc(/C=N\\O)o1", "Potency": "13.8 µM (active)"},
      {"molecule": "C[C@@H](O)[C@H]1C(=O)N2C(C(=O)O)=C([C@H]3CCCO3)S[C@H]12", "activity change, negative = inhibition": "2.94% (inactive)"},
      {"molecule": "Cc1cccc(C)c1NC(=O)c1ccccc1C(=O)O", "activity change, negative = inhibition": "0.165% (inactive)"},
      {"molecule": "CCC(Cc1c(I)cc(I)c(N)c1I)C(=O)O", "note": "(stereo not given)", "Potency": "15.5 µM (active)"},
      {"molecule": "CCOCCn1c(N2CCCN(C)CC2)nc2ccccc21", "Potency": "6.92 µM (active)"},
      {"molecule": "CCCCOC(=O)CC(CC(=O)OCCCC)(OC(C)=O)C(=O)OCCCC", "activity change, negative = inhibition": "-23% (inactive)"},
      {"molecule": "C[C@H]1[C@H]2CC[C@H]3[C@@H]4CC=C5C[C@@H](N(C)C)CC[C@]5(C)[C@H]4CC[C@]23CN1C", "activity change, negative = inhibition": "8.36% (inactive)"},
      {"molecule": "CC(C)Nc1cccnc1N1CCN(C(=O)c2cc3cc(NS(C)(=O)=O)ccc3[nH]2)CC1", "Potency": "6.92 µM (active)"},
      {"molecule": "CCN1CCN(C(=O)N[C@@H](C(=O)N[C@@H]2C(=O)N3C(C(=O)O)=C(CSc4nnnn4C)CS[C@H]23)c2ccc(O)cc2)C(=O)C1=O", "activity change, negative = inhibition": "-21.8% (inactive)"},
      {"molecule": "O=C(NC1CCN(CCc2c[nH]c3ccccc23)CC1)c1ccccc1", "Potency": "1.23 µM (active)"},
      {"molecule": "C[N+]12CCC(CC1)C(OC(=O)C(O)(c1ccccc1)c1ccccc1)C2", "note": "(stereo not given)", "Potency": "15.5 µM (active)"},
      {"molecule": "Cc1ccc(O)c([C@H](CCN(C(C)C)C(C)C)c2ccccc2)c1", "Potency": "2.45 µM (active) and 2.13 µM (active)"},
      {"molecule": "O=[N+]([O-])c1cccc(S(=O)(=O)NCCNS(=O)(=O)c2cccc([N+](=O)[O-])c2)c1", "activity change, negative = inhibition": "-12.1% (inactive)"}
    ]}
  ]
}
